Laboratory results reported in the supplement of paper PMC9694430.
Several values for one entry are separate records, joined by “and”; a condition that tells them apart may be missing. Identical values can stand only once. Counter-ions that a name gives are not always drawn.

Assays:
Experiment in all cases: thermal shift delta Tm vs DMSO control; higher = stronger stabilization (binding)
Conditions in all cases: 12.5 µM; protein concentration 2 µM
[1] = test system: LOC_OS02G45750-cb003
In short: (§1)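 Heating from 25°C to 95°C at 0.05°C/s, fluorescence was recorded for 19.5 μl wells of 2 μM E. coli-expressed, purified rice kinase domain in 100 mM potassium phosphate pH 7.5, 150 mM NaCl, 10% glycerol and 5 × SYPRO Orange with compound in DMSO. Boltzmann fits gave melting temperatures for this differential scanning fluorimetry assay. The shift reported is the mean of three replicates against the DMSO-only protein.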

[2] = test system: LOC_OS02G54510-cb004
In short: as §1

[3] = test system: LOC_OS03G04050-cb001
In short: as §1

[4] = test system: LOC_OS03G12390-cb001
In short: as §1

[5] = test system: LOC_OS03G27990-cb004
In short: as §1

[6] = test system: LOC_OS03G50450-cb001
In short: as §1

[7] = test system: LOC_OS03G50810-cb003
In short: as §1

[8] = test system: LOC_OS04G35114-cb001
In short: as §1

[9] = test system: T1, LOC_OS04G38480-cb003
T1 sequence (whole entry): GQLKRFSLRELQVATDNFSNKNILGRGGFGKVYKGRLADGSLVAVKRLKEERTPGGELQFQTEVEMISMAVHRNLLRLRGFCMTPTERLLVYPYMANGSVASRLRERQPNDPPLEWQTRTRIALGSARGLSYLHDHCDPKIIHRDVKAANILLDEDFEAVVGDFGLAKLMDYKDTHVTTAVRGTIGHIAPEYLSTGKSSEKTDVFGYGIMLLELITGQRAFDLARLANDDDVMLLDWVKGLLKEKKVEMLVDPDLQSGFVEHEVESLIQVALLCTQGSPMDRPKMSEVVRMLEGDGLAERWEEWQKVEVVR
In short: as §1

[10] = test system: T2, LOC_OS04G41100-cb001
T2 sequence (whole entry): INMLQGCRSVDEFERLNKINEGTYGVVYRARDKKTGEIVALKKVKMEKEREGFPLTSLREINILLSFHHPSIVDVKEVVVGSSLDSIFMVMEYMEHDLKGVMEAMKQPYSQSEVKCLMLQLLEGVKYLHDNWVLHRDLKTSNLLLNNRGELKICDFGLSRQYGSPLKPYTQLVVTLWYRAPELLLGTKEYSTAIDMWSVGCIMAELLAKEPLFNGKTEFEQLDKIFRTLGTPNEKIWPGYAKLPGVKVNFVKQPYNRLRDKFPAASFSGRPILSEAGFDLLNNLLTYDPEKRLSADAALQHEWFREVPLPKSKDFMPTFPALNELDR
In short: as §1

[11] = test system: LOC_OS04G57630-cb004
In short: as §1

[12] = test system: LOC_OS05G07850-cb002
In short: as §1

[13] = test system: LOC_OS05G16824-cb004
In short: as §1

[14] = test system: LOC_OS05G28520-cb001
In short: as §1

[15] = test system: LOC_OS05G30820-cb001
In short: as §1

[16] = test system: LOC_OS05G43570-cb004
In short: as §1

[17] = test system: LOC_OS06G16330-cb003
In short: as §1

[18] = test system: T3, LOC_OS06G22820-cb001
T3 sequence (whole entry): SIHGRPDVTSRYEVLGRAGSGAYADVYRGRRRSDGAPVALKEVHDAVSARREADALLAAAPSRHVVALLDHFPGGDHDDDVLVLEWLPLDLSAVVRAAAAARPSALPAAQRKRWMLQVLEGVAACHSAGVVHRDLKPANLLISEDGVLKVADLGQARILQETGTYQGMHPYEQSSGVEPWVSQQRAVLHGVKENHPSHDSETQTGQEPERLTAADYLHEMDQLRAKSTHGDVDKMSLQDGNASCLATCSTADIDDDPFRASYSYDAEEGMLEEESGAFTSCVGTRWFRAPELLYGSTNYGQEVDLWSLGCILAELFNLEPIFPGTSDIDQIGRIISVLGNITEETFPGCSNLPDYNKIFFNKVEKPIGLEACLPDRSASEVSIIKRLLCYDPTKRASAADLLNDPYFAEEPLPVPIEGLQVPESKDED
In short: as §1

[19] = test system: LOC_OS07G06570-cb004
In short: as §1

[20] = test system: LOC_OS07G07230-cb001
In short: as §1
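Note: purified Escherichia coli-expressed rice kinase domain construct.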

LOC_OS06G16330-cb003, sequence (as listed by the source): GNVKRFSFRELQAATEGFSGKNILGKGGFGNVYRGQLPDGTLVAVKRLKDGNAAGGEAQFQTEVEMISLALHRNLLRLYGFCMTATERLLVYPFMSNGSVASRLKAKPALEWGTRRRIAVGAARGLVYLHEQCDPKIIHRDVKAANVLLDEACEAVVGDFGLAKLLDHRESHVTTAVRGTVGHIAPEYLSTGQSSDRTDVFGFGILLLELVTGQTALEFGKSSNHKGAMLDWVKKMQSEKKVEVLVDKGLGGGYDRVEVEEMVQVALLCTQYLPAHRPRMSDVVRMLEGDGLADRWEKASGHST

Structure (SMILES) | thermal shift delta Tm [1] | thermal shift delta Tm [2] | thermal shift delta Tm [3] | thermal shift delta Tm [4] | thermal shift delta Tm [5] | thermal shift delta Tm [6] | thermal shift delta Tm [7] | thermal shift delta Tm [8] | thermal shift delta Tm [9] | thermal shift delta Tm [10] | thermal shift delta Tm [11] | thermal shift delta Tm [12] | thermal shift delta Tm [13] | thermal shift delta Tm [14] | thermal shift delta Tm [15] | thermal shift delta Tm [16] | thermal shift delta Tm [17] | thermal shift delta Tm [18] | thermal shift delta Tm [19] | thermal shift delta Tm [20]
O=C(Nc1cnn2ccc(N3CCC[C@@H]3c3cc(F)ccc3F)nc12)N1CC[C@H](O)C1 [Larotrectinib (LOXO-101) sulfate] | 1.75 °C | 0.37 °C | 0.11 °C | -0.11 °C | 0.01 °C | 0.17 °C | 0.5 °C | 1.91 °C | 1.2 °C | 0.27 °C | -0.61 °C | 5.23 °C | 0.04 °C | 0.01 °C | 0.53 °C | 0.03 °C | 2.16 °C | 0.35 °C | 0.63 °C | 0.56 °C
Cn1ncc(Cl)c1-c1cc(C(=O)N[C@H](CN)Cc2cccc(F)c2)sc1Cl | 0.37 °C | -0.08 °C | 0.33 °C | 0 °C | 0.16 °C | 0.15 °C | -0.04 °C | 0.42 °C | 0.52 °C | 0.2 °C | -0.03 °C | 0.66 °C | -1.28 °C | 0.54 °C | 0.43 °C | 0.61 °C | 0.52 °C | 0.88 °C | 1.37 °C | 0.28 °C
OCCn1cc(-c2ccc3c(c2)CC/C3=N\O)c(-c2ccncc2)n1 | 0.34 °C | 0.15 °C | 0.48 °C | 0.53 °C | 0 °C | 0.31 °C | 0.5 °C | 0.11 °C | 0.49 °C | 0.67 °C | 0.24 °C | 2.18 °C | 0.35 °C | 1.1 °C | 0.48 °C | 0.5 °C | 0.46 °C | 0.85 °C | 0.92 °C | 0.21 °C
Cc1cnc(-c2cnc(NCCNc3ccc(C#N)cn3)nc2-c2ccc(Cl)cc2Cl)[nH]1 | 1.15 °C and 1.22 °C | 0.15 °C and -0.03 °C | 0.11 °C and 0.6 °C | 0.22 °C and 0.78 °C | 0.17 °C and 0.28 °C | -0.06 °C and 0.47 °C | 0.98 °C and 1.26 °C | 0.11 °C and 0.59 °C | 0.39 °C and 1.23 °C | 0.54 °C and 0.66 °C | -0.09 °C and 0.72 °C | 4.65 °C and 4.93 °C | 1.04 °C and 0.06 °C | 0.2 °C and 0.82 °C | 0.54 °C and 0.26 °C | 0.69 °C and 1.04 °C | -0.09 °C and -0.17 °C | 0.67 °C and 1.04 °C | 0.67 °C and 1.49 °C | 0.25 °C and -0.23 °C
Cc1cc(N2CCOCC2)cc2[nH]c(-c3c(NC[C@@H](O)c4cccc(Cl)c4)cc[nH]c3=O)nc12 | 3.33 °C | 2.85 °C | 0.49 °C | 5.81 °C | 1.27 °C | 4.61 °C | 3.54 °C | 4.79 °C | -0.48 °C | 0.77 °C | -0.02 °C | 9.39 °C | 5.37 °C | 1.06 °C | 0.82 °C | 0.65 °C | 4.87 °C | 0.56 °C | -0.16 °C | 0.74 °C
CN1CCN(c2ccc(Nc3cc(-c4cccc(-n5ccc6cc(C7CC7)cc(F)c6c5=O)c4CO)cn(C)c3=O)nc2)CC1 | 0.34 °C | -0.3 °C | 0.53 °C | -0.21 °C | 0.57 °C | 0.67 °C | 0.5 °C | 0.26 °C | 1.08 °C | 0.45 °C | 0.45 °C | 2.96 °C | 0.67 °C | 0.6 °C | 0.63 °C | 0.46 °C | 0.74 °C | 0.59 °C | 1.21 °C | 0.61 °C
O=c1cc(N2CCOCC2)oc2c(-c3ccccc3)cccc12 | 0.29 °C | 0 °C | 0.47 °C | 0.68 °C | -0.02 °C | 0.21 °C | 0.41 °C | 0.16 °C | 0.52 °C | 0.8 °C | 0.2 °C | 1.02 °C | 0.85 °C | 0.91 °C | 0.41 °C | 0.98 °C | 0.37 °C | 1.05 °C | 0.89 °C | -0.39 °C
Cc1c(NC(=O)OC[C@@H]2COCCN2)cn2ncnc(Nc3ccc4c(cnn4Cc4cccc(F)c4)c3)c12 | 0.67 °C | 0.27 °C | 0.42 °C | 0.69 °C | 0.14 °C | 0.45 °C | 0.15 °C | 1.04 °C | 1.85 °C | 0.82 °C | 0.21 °C | 0.64 °C | 0.54 °C | 0.43 °C | 0.46 °C | 0.75 °C | -0.49 °C | 0.8 °C | 0.91 °C | 0.29 °C
CCc1cncnc1N1CCN(Cc2nc3ccc(C(F)(F)F)cc3[nH]2)CC1 | 0.59 °C | 0.3 °C | 0.39 °C | -0.06 °C | 0.33 °C | 0.04 °C | 0.36 °C | 0.25 °C | 0.52 °C | 0.52 °C | -0.2 °C | -0.11 °C | -2.67 °C | -0.08 °C | 0.66 °C | 0.46 °C | 0.02 °C | 0.76 °C | 0.84 °C | -0.27 °C
CC(C)c1ccc2oc3nc(N)c(C(=O)O)cc3c(=O)c2c1 [Amlexanox] | 4.41 °C | 0.56 °C | 0.67 °C | 0.45 °C | 1.73 °C | 1.46 °C | 0.21 °C | 2.71 °C | 1.28 °C | 0.49 °C | 0.42 °C | 2.22 °C | 2.16 °C | 0.29 °C | 2.58 °C | 0.12 °C | 2.5 °C | 0.56 °C | 0.44 °C | 0.63 °C
O=C1NC(=O)/C(=C/c2ccc3c(c2)OC(F)(F)O3)S1 | 1.3 °C | 0.48 °C | 0.81 °C | 0.94 °C | 0.43 °C | 0.55 °C | 0.65 °C | 0.97 °C | 1.58 °C | 0.5 °C | 0.83 °C | 0.16 °C | -1.22 °C | 0.96 °C | 0.8 °C | 0.74 °C | 0.37 °C | 0.72 °C | 0.31 °C | 0.11 °C
